Results taken from the supplement of paper PMC11732987, “Enantioselective OTUD7B fragment discovery through chemoproteomics screening and high-throughput optimisation” (Communications Chemistry, 2025).

Columns and labels:
Experiment in all cases: log2 ratio of Biotin-Ahx-Ub-VS probe labelling (fragment/DMSO); higher = less target engagement (more negative = stronger competition), active = hit call of the paper (q ≤ 0.05, log2 ratio ≤ -1)
Settings in all cases: compound concentration: 200 uM; treatment time: 3 h
OTUD6B = molecular target: T1, OTUD6B (UniProt Q8N6M0)
T1 sequence (whole entry): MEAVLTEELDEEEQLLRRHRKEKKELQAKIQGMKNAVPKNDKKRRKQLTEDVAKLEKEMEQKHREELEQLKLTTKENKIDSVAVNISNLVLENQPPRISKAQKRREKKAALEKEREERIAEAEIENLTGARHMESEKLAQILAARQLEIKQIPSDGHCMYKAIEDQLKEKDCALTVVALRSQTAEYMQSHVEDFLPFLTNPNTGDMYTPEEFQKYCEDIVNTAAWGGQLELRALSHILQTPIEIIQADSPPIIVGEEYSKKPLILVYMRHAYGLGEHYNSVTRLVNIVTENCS
Procedure, shortened: (§1)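 HEK293T lysate (495 µg per sample, in Tris/CHAPS/IGEPAL buffer with protease inhibitors) was treated in triplicate with fragment at 200 µM or with DMSO for 3 h. It was then treated with Biotin-Ahx-Ub-VS (0.5 µM final) for 1 h. Labelled DUBs were NeutrAvidin-enriched, digested with LysC and trypsin, and run by diaPASEF LC-MS/MS. Spectronaut label-free quantities were global-median-normalised. Values are average log2 ratios fragment/DMSO by unpaired t-test, using proteins with ≥2 unique peptides.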

OTUD7B = molecular target: T2, OTUD7B (UniProt Q6GQQ9)
T2 sequence (whole entry): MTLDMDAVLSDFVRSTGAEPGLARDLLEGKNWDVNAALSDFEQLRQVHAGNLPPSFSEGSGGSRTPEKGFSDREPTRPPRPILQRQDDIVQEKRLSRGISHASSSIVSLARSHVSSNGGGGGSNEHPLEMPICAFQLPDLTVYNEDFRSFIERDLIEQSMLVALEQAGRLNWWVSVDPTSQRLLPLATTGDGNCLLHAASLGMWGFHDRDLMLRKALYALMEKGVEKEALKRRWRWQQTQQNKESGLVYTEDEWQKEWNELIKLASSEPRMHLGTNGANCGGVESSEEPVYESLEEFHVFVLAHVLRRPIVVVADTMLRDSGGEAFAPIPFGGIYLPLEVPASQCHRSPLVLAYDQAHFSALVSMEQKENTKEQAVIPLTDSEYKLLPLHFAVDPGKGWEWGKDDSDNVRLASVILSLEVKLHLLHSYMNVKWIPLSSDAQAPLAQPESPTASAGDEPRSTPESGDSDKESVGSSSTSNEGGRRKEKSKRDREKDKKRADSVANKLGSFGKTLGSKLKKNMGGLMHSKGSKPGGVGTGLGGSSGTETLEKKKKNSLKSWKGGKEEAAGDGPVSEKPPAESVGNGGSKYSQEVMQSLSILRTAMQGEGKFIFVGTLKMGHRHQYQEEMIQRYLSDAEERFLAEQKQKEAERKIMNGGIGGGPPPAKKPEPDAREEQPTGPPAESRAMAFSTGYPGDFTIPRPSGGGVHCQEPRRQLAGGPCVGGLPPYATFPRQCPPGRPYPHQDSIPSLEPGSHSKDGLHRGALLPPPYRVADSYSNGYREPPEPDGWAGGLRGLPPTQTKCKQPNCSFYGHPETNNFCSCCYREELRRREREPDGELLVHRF
Procedure, shortened: as §1

PRPF8 = PRPF8 (UniProt Q6P2Q9)
Procedure, shortened: as §1

PSMD7 = molecular target: T3, PSMD7 (UniProt P51665)
T3 sequence (whole entry): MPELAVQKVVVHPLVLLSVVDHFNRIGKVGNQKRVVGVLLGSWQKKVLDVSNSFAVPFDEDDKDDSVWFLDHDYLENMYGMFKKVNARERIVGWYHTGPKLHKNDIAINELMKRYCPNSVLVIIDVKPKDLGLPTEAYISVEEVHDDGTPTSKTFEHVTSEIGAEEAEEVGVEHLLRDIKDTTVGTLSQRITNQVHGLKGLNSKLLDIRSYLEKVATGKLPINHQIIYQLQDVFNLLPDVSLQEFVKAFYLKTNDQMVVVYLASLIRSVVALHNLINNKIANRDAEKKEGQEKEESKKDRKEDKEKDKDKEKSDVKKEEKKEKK
Procedure, shortened: as §1

UCHL1 = UCHL1 (UniProt P09936)
UCHL1, sequence (P09936 whole entry, looked up): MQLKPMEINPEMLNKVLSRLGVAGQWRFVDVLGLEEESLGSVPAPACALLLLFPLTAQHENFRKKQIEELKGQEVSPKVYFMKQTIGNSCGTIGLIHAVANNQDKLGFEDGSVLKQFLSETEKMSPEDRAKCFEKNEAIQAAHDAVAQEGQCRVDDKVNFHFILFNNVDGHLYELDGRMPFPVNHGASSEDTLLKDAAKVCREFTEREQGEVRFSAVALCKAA
Procedure, shortened: as §1

UCHL3 = molecular target: T4, UCHL3 (UniProt P15374)
T4 sequence (whole entry): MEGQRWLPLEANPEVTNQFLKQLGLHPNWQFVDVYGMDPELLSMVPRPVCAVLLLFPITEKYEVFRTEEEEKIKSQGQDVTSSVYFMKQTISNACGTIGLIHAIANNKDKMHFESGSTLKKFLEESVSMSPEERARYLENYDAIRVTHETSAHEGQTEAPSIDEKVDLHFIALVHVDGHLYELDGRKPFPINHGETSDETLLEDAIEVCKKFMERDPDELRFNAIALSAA
Procedure, shortened: as §1

UCHL5 = molecular target: T5, UCHL5 (UniProt Q9Y5K5)
T5 sequence (whole entry): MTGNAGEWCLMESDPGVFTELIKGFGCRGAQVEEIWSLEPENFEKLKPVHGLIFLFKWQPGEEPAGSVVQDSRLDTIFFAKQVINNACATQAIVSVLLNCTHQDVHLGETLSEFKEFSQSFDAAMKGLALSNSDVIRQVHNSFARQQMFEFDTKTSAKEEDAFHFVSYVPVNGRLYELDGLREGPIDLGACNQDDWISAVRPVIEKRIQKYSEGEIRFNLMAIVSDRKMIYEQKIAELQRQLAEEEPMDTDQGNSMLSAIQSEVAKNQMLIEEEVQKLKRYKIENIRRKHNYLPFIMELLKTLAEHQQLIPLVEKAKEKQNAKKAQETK
Procedure, shortened: as §1

USP10 = USP10 (UniProt Q14694)
USP10, sequence (Q14694 whole entry): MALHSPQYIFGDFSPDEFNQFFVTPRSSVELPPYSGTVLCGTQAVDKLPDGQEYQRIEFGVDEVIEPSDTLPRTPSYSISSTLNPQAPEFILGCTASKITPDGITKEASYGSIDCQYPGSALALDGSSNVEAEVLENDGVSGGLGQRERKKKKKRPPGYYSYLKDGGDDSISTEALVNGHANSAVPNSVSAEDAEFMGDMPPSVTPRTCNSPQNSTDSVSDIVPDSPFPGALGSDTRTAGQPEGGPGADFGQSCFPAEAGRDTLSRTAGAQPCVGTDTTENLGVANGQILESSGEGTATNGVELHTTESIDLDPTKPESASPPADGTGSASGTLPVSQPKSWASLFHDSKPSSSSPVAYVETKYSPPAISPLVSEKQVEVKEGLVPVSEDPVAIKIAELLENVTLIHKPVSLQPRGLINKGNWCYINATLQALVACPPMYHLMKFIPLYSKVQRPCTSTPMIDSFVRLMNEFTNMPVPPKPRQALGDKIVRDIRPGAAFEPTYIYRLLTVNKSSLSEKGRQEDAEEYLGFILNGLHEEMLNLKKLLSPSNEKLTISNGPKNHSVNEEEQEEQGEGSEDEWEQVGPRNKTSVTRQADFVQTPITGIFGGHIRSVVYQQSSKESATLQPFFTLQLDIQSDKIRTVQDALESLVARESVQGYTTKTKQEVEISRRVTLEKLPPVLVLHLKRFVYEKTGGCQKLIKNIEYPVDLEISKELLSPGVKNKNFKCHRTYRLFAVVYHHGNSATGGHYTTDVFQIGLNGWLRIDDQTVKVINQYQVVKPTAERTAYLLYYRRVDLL
Procedure, shortened: as §1

USP15 = molecular target: T6, USP15 (UniProt Q9Y4E8)
T6 sequence (whole entry): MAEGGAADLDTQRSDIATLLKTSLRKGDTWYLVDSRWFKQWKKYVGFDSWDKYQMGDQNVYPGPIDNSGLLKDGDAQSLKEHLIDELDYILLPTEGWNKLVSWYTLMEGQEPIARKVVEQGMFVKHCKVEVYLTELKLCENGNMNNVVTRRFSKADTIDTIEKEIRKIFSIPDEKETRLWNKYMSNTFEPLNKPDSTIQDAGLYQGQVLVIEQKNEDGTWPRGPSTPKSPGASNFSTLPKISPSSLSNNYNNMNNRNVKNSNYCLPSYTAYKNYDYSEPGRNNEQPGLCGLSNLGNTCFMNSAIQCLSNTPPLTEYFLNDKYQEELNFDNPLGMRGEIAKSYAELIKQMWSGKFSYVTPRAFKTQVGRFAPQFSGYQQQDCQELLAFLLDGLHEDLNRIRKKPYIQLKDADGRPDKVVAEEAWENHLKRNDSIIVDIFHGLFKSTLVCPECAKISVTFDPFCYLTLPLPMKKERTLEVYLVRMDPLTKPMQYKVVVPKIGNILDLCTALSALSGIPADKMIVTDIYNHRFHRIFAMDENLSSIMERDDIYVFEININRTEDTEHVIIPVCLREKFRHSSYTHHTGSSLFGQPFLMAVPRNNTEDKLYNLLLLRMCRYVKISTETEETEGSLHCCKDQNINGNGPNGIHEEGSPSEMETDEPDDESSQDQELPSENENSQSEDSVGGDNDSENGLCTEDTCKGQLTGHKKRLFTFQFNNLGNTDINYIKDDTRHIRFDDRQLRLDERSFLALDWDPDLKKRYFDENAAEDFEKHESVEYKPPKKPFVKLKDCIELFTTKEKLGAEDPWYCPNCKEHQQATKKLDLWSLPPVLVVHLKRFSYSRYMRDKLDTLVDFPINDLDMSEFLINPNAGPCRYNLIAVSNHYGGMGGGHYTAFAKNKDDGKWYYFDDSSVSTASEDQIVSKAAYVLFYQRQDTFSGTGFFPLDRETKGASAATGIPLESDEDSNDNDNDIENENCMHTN
Procedure, shortened: as §1

USP16 = USP16 (UniProt Q9Y5T5)
USP16, sequence (Q9Y5T5 whole entry, looked up): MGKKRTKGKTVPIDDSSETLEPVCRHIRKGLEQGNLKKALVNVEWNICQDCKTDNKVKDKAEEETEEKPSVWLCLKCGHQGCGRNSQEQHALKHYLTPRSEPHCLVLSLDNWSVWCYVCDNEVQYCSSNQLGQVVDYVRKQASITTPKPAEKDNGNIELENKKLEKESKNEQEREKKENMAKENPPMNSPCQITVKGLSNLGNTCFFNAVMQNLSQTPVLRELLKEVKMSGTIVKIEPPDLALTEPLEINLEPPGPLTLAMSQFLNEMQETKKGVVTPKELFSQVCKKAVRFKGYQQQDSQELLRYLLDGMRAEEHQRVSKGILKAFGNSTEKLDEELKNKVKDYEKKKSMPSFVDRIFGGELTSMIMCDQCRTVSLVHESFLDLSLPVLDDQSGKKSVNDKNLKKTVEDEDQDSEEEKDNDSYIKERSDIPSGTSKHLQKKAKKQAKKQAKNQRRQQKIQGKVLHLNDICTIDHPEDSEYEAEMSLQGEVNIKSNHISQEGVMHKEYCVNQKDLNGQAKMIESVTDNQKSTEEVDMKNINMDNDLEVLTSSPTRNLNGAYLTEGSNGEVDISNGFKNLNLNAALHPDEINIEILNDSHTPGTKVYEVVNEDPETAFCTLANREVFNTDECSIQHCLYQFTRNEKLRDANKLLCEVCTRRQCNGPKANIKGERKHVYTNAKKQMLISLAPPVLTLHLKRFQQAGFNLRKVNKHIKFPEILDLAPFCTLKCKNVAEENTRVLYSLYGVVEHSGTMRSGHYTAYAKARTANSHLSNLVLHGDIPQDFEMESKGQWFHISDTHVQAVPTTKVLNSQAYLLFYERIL
Procedure, shortened: as §1

Measured: log2 ratio of Biotin-Ahx-Ub-VS probe labelling

O=C(CCl)N1CCC(C(=O)N2CCCC2)CC1
inactive: OTUD6B -0.427 | OTUD7B -0.121 | PRPF8 0.0985 | PSMD7 0.0529 | UCHL3 0.284 | UCHL5 0.037 | USP10 -0.257 | USP15 -0.395 | USP16 -0.362
active: UCHL1 -1.3
